Screening results deposited in PubChem by National Center for Advancing Translational Sciences (NCATS).
A selection: hits, their analogues and other compounds. The true share with any hit is near 9.2%.
NPC1 promoter act: NPC1 promoter activation | Huh7 NPC1 promoter luciferase reporter, 24 h | Potency, µM (top dose mostly 9.22 µM), without a hit: top-dose activation, most hits filed as activators | actives 2.4% (n = 320,000) | AID 485313; also: % of control where 0% means no effect; nearly all actives have a fitted effect of over 60% in size
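Luminescence from an NPC1 promoter-driven luciferase reporter in stably transfected Huh7 cells was measured after 24 h compound treatment at 37 °C, followed by 10 min ambient incubation with luciferase detection reagent.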
SMN2 splice enh: SMN2 splice variant enhancement. HEK293 SMN2-luciferase splicing reporter, luminescence, 30-36 h. Potency, µM (highest dose often 46.1 µM), inactives show at the highest dose activity change, positive = activation, actives largely listed as activators. actives 2.8% (n = 210,000). AID 1458; also: % of control where 0% means no effect; nearly all actives have a fitted effect of over 55% in size
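HEK293 cells carry an SMN2 […]–luciferase reporter in which exon 7 inclusion puts luciferase in frame. Cells were plated 10-12 h before compound addition, then incubated 30-36 h at 37C. ONE-Glo luminescence was read; sodium butyrate at 4.5 mM final served as control.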
ELG1 genotox: inducers of genotoxicity in HEK293T ELG1-luciferase cells. HEK293T ELG1-luciferase reporter, luminescence, 16 h. Potency, µM (top dose mostly 46 µM), without a hit: top-dose activity change, positive = activation, actives largely listed as activators. actives 1.3% (n = 330,000); also: % of control where 0% means no effect; nearly all actives have a fitted effect of over 60% in size
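Quantitative HTS format in 1536-well plates. HEK293T ELG1-luciferase reporter cells receive test compound and are incubated 16 hr at 37 °C, 5% CO2; ONE-Glo added, 30 min room temperature, then luminescence read.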
Rab9 promoter act: activates the Rab9 promoter; AID 485297; Potency, µM (top dose mostly 9.22 µM), for inactives: at the highest dose activation, negative = inhibition, usual class: activators; Huh7 Rab9 promoter-luciferase reporter, luminescence, 24 h; actives 2.8% (n = 320,000); also: % of control where 0% means no effect; nearly all actives have a fitted effect of over 60% in size
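Promoter activation is measured as luciferase luminescence in Huh7 cells stably transfected with a Rab9 promoter–luciferase construct, following 24 h compound exposure at 37 °C and 10 min reagent incubation at ambient temperature.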
ELG1 DNA repair: inhibitors of ELG1-dependent DNA repair in HEK293T cells | HEK293T ELG1-luciferase reporter, luminescence, 16 h; DNA damage induced by 5-fluorouridine | Potency, µM (highest dose often 46.1 µM), for inactives: top-dose activity change, negative = inhibition, usual class: inhibitors | actives 2.3% (n = 330,000) | AID 504467; also: % is scaled to controls: 0 for no effect and ±100 for the full control effect; nearly all actives have a fitted effect of over 55% in size
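Quantitative HTS, concentration-response format. 2,000 cells/well co-treated with 5-fluorouridine and compound, 16 hr in 5% CO2 at 37 °C; ONE-Glo luminescence read after 30 min.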
FLuc counter: counter-screen for miR-21 project: firefly luciferase inhibitors or activators; actives 6.9% (n = 360,000); Potency, µM (doses to about 57.5 µM), for inactives: at the highest dose activity change, negative = inhibition, most hits filed as inhibitors; purified FLuc, Km substrates, luminescence inhibition; P08659;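 also: plate controls were vehicle for no effect and reference inhibitor for full effect; nearly all actives have a fitted effect of over 55% in size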
Target sequence (P08659 whole entry, looked up): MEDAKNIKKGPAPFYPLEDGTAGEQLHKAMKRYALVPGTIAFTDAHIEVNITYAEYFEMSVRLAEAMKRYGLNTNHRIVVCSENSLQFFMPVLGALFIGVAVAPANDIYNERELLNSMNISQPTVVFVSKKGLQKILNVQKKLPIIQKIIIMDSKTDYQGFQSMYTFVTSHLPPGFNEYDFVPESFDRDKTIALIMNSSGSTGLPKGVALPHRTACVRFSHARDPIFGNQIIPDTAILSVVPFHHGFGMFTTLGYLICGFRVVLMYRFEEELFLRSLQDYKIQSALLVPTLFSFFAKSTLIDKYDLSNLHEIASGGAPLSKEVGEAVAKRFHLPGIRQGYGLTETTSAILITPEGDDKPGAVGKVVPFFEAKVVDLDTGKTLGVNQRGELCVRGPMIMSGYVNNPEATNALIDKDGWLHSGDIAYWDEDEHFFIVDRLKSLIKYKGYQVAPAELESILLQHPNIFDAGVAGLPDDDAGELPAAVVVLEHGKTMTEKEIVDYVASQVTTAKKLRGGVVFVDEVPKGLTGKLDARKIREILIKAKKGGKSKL
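Biochemical qHTS of compounds, final roughly 60 µM downward over six points, against 10 nM purified firefly luciferase using Km concentrations of substrates (10 uM D-luciferin, 10 uM ATP) in Tris acetate pH 7.5 buffer; luminescence output.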
Active calls of the source: *; ? = inconclusive; nt = no result given. Calls follow the shape of the dose curve; as a rule, active = well fitted curve in the direction sought with a large enough effect; inconclusive = small, poorly fitted or top-dose-only effect, or another doubt; inactive = no such curve, though single readings can be large; an effect the other way counts as inactive or inconclusive. Potency is read from the fitted curve at half-maximal effect.

SMILES	NPC1 promoter act	SMN2 splice enh	ELG1 genotox	Rab9 promoter act	ELG1 DNA repair	FLuc counter
Cc1cccc(NC(=O)CSc2nnc3[nH]c(=O)cc(C)n23)c1C	nt	nt	nt	nt	nt	1%
Cc1cc(N2CCN(c3ccccc3)CC2)n2cc(-c3ccccc3)nc2n1	1%	-10%	-5%	1%	?	24µM*
CCOC(=O)C1=C(COC(=O)c2cccc(N(C)C)c2)NC(=O)NC1C (stereo unspecified)	?	nt	?	2.8µM*	?	24µM*
COc1ccc2c(=O)c(Oc3ccc(C(=O)O)cc3)c(C(F)(F)F)oc2c1	?	2.5µM*	?	?	?	?
COCCCNC(=S)NC(=O)c1ccc(C)cc1	?	14µM*	?	?	?	13µM*
CCc1ccccc1Nc1cc(C(=O)NCc2ccccn2)c2ccccc2n1	1%	-6%	-11%	-1%	?	17µM*
CCOC(=O)N1CCC(NC(=O)c2ccc(N3CCC4(CC3)OCCO4)c([N+](=O)[O-])c2)CC1	-4%	-69%	-12%	3%	16µM*	-8%
COc1cc(C(=O)Nc2ccc(NC(=O)c3ccc(Br)cc3)cc2)cc(OC)c1OC	nt	-12%	nt	nt	nt	1%
CN(C)S(=O)(=O)c1cccc(N=C2SCCN2Cc2ccccc2)c1	-3%	nt	-9%	-8%	18µM*	-10%
N/C(Cc1ccc(Cl)c(Cl)c1)=N\OC(=O)c1ccc(Br)o1	0%	nt	-2%	-2%	1%	0%
CC(C)c1ccc(NC(=O)c2cc(S(=O)(=O)N(C)C3CCCCC3)ccc2F)cc1	nt	nt	nt	nt	nt	2%
CC(C)N=C1NN=C(c2ccc(Cl)c(Cl)c2)CS1	1.4µM*	5µM*	2.1µM*	0.35µM*	?	3.4µM*
Cc1nn2c(COc3ccc(NC(=O)c4ccccc4Cl)cc3)nnc2c2ccccc12	-3%	19%	-5%	2%	?	6µM*
CCOc1ccc2nc(NS(=O)(=O)Cc3ccccc3)sc2c1	-20%	5%	21µM*	12%	?	27µM*
O=C(NCc1ccc(F)cc1)c1cnc(N2CCOCC2)c2ccccc12	nt	nt	nt	nt	nt	5%
COc1ccc(C(=O)Nc2ccc3nc(C)c(C)nc3c2)cc1	24%	nt	8%	14%	?	?
COc1ccc(-c2cc3ccccc3oc2=O)cc1NC(=O)c1cccnc1	-6%	-5%	-4%	7%	0%	11µM*
C/C(=N\NC(=O)c1ccn[nH]1)c1cn(C)nc1C	?	11µM*	?	?	?	12µM*
COc1ccc(-c2csc(NC(=O)c3ccc(S(=O)(=O)N4CCc5ccccc5C4)cc3)n2)cc1	-13%	-49%	-2%	-20%	?	0%
O=C(CCc1nnc(Cc2cccc(C(F)(F)F)c2)o1)NCC(F)(F)F	0%	9%	6%	-3%	21%	-10%
Cc1cc(/C=N/NC(=O)c2ccc(O)cc2)c(C)n1CC(C)C	23%	nt	?	?	?	6µM*
O=C(COC(=O)c1ccc(F)cc1F)c1ccc[nH]1	1%	nt	3%	-3%	17%	19µM*
O=C(C1=C[C@@H](C2CC2)C[C@@H](OCCCCO)O1)N1CCN(Cc2ccc3c(c2)OCO3)CC1	-2%	nt	4%	7%	-10%	-2%
COc1ccc2c(c1)CC/C(=C\c1ccc(OC)c(Cn3cccn3)c1)C2=O	-3%	-48%	-22%	8%	?	13µM*
Cc1cccc(C(=O)Nc2ccc(C)c(OC(=O)c3cccc(C)c3)c2)c1	1%	-11%	?	12%	?	-14%
O=C(NCCN1CCOCC1)c1cccc(S(=O)(=O)Nc2cc(Cl)ccc2Cl)c1	-3%	nt	-1%	-6%	16%	1%
O=C(c1cnn2c(C(F)F)cc(-c3ccccc3)nc12)N1CCc2ccccc21	-17%	-7%	-7%	-6%	?	-1%
